Screening data: PubChem BioAssay, several laboratories
Shown are actives, neighbours in structure and some others; about 2.1% of the full set was active somewhere.
Ba/F3 V617F tox: lowers viability of Ba/F3 cells expressing EpoR and JAK2V617F. ATP luminescence. inhibition, % at 5.6 µM. hit rate 1.1% among 220,000;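 active = inhibition above the campaign mean plus 3 SD over all tested compounds, cut at about 24% in these data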;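 note: cytokine-independent growth of Ba/F3 cells driven by EpoR plus mutant JAK2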
IEC-6 tox: counter-screen for KLF5 inhibitors: cytotoxicity in IEC-6 cells; IEC-6 cytotoxicity, luminescence viability; AID 1825; inhibition, % at 5 µM; hit rate 0.78% among 290,000; in the data active = inhibition above about 22%
APP 5UTR inh: APP translation inhibition; SH-SY5Y APP 5'UTR-luciferase reporter, luminescence; inhibition, % at 2 µM; hit rate 0.82% among 190,000;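 active = inhibition above a set limit, derived from the sample mean plus 3 SD, cut at about 45% in these data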
KLF5 inh: inhibitors of KLF5 expression. AID 1700. DLD-1 KLF5 promoter-luciferase reporter, luminescence. inhibition, % at 5 µM. hit rate 0.23% among 290,000;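 active = inhibition above a per-plate limit of that plate's mean compound inhibition plus 3 SD, cut at about 60% in these data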;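 note: higher means less KLF5 promoter-driven luciferase light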
aSyn UTR inh: 5' untranslated region of α-synuclein, MLPCN primary screen; alpha-synuclein 5'UTR reporter, inhibitor activity; AID 1813; inhibition, % (tested at 7.5 µM); hit rate 0.82% among 300,000; in the data active = inhibition above about 60%;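 note: H4 neuroglioblastoma cells stably carrying SNCA 5'UTR luciferase fusion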
BaF3 parental: reduces parental Ba/F3 cell viability, JAK2V617F counter-screen | AID 1486 | hit rate 1.1% among 220,000 | inhibition, % at 5.6 µM | CellTiter-Glo ATP luminescence;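 active = inhibition above a per-campaign cutoff, the mean inhibition of all tested compounds plus 3 SD, cut at about 27% in these data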
Large screens that a line does not name were inactive.

O=C(CN1CCN(C(=O)c2ccco2)CC1)Nc1ccc(F)cc1F	none (no result: Ba/F3 V617F tox, APP 5UTR inh, BaF3 parental)
O=C(N/N=C/c1c(Cl)cccc1Cl)c1n[nH]c2c1CCCC2	none
COc1ccc(-n2cc(-c3ccc(Cl)cc3)[nH]c2=S)cc1	none (no result: APP 5UTR inh)
Nc1nc(F)nc2c1ncn2[C@@H]1O[C@H](CO)[C@@H](O)[C@H]1O	aSyn UTR inh 122 (no result: Ba/F3 V617F tox, IEC-6 tox, APP 5UTR inh, KLF5 inh, BaF3 parental)
CC1SCC(NC(=O)c2ccc(Cl)cc2)CS1 (stereo unspecified)	BaF3 parental 46 (no result: APP 5UTR inh)
Cc1ccc2nc(NC(=O)CSCC(=O)OCC(=O)c3ccc(Br)cc3)sc2c1	aSyn UTR inh 82.9
NCCCn1c(C(=O)c2cc(Cl)c(N)c(Cl)c2)c2ccc([N+](=O)[O-])cc2[n+]1[O-]	aSyn UTR inh 100 (no result: Ba/F3 V617F tox, IEC-6 tox, APP 5UTR inh, KLF5 inh, BaF3 parental)
O=C(NN=C1CCCC1)c1n[nH]c2c1CCC2	APP 5UTR inh 94.0
COc1ccc(N/N=C(\C#N)C(N)=O)cc1	none
CN1CCN(CCCN(Cc2ccco2)C(=S)Nc2ccc(Cl)cc2)CC1	Ba/F3 V617F tox 40.4, BaF3 parental 29.0
COc1ccccc1C(CCNCc1ccccc1)c1ccc(OC(C)C)cc1 (stereo unspecified)	none (no result: Ba/F3 V617F tox, APP 5UTR inh, BaF3 parental)
COC(=O)c1cnn(-c2cc(Oc3ccccc3)ncn2)c1N	none
O=C(c1cnn2c(C(F)F)cc(-c3ccccc3)nc12)N1CCc2ccccc21	none
Cc1cc(O)c(C(C)C)cc1NC(=O)c1ccccc1Cl	APP 5UTR inh 45
Cc1ccc(C(=O)O/N=C/c2c(N3CCOCC3)n(C)c3ccccc23)cc1	APP 5UTR inh 70, aSyn UTR inh 77
CC(C)(C)NC(=O)C(c1ccncc1)N(C(=O)Cn1nnc(-c2ccc(F)cc2)n1)c1ccc(F)cc1 (stereo unspecified)	BaF3 parental 81
Cc1sc(NC(=O)c2ccc(=O)n(C)n2)nc1-c1ccccc1	Ba/F3 V617F tox 44, BaF3 parental 45
CC(=O)c1ccc(OCC(=O)NCc2ccc(F)cc2)cc1	none
CN(C)c1cc[n+](CC(=O)N2c3ccccc3Sc3ccccc32)cc1	Ba/F3 V617F tox 23.8, BaF3 parental 37.3 (no result: aSyn UTR inh)
CCC(C)Nc1nc(N)c([N+](=O)[O-])c(NCc2ccccc2)n1 (stereo unspecified)	aSyn UTR inh 65 (no result: Ba/F3 V617F tox, APP 5UTR inh, BaF3 parental)
O=C(CNC(=O)N1CC(=O)Nc2ccccc21)Nc1ccc(F)c(Cl)c1	none (no result: Ba/F3 V617F tox, APP 5UTR inh, BaF3 parental)
N#CC(C#N)=C(Nc1ccc(F)cc1)SCc1cccc(F)c1	Ba/F3 V617F tox 55.2, IEC-6 tox 33.7, BaF3 parental 67.1
O=[N+]([O-])c1ccc(Oc2c(F)c(F)nc(N3CCCC3)c2F)cc1	APP 5UTR inh 83
O=C(Cc1ccc(Cl)c(Cl)c1)N1CCOCC1	none (no result: Ba/F3 V617F tox, APP 5UTR inh, BaF3 parental)
COC(=O)c1ccc2nc(NC(=O)CSCC(=O)OCC(=O)c3ccccc3)sc2c1	none
FC(F)Sc1ccc(-n2cc(-c3ccc(Cl)cc3)[n+]3c2CCC3)cc1	Ba/F3 V617F tox 25, BaF3 parental 36
CC(=O)NNc1cc(C)nc(N)n1	none (no result: APP 5UTR inh)
O=C(O)/C=C\C(=O)Nc1ccccc1C#Cc1ccccc1	none
C(=N\Nc1nc2ccccc2s1)/c1ccccn1	aSyn UTR inh 101 (no result: APP 5UTR inh)
CCCN(CC(=O)Nc1ccccc1C)C(=O)C1CC(=O)N(Cc2ccccc2)C1 (stereo unspecified)	none (no result: Ba/F3 V617F tox, IEC-6 tox, APP 5UTR inh, KLF5 inh, BaF3 parental)
Cc1ccc(C(=O)c2cc([N+](=O)[O-])ccc2N2CCOCC2)cc1C	Ba/F3 V617F tox 85.5, APP 5UTR inh 93.3, BaF3 parental 76.4
CCOc1cc(S(=O)(=O)NCCCN2CCOCC2)c(C)cc1C	none (no result: Ba/F3 V617F tox, APP 5UTR inh, BaF3 parental)
CC(C)Oc1ccc(C(=O)Nc2nnc(SCC(=O)N3CCOCC3)s2)cc1	aSyn UTR inh 98
COC(=O)/C(=C\Nc1ccc(Oc2ccc(F)cc2F)nc1)NC(=O)c1ccccc1	BaF3 parental 36 (no result: APP 5UTR inh)
CCN(CC)c1ccc(/C=C2\C(=N)N3N=C(CC(=O)N4CCOCC4)SC3=NC2=O)cc1	none (no result: Ba/F3 V617F tox, APP 5UTR inh, BaF3 parental)
Cc1csc(N/N=C/c2ccccn2)n1	aSyn UTR inh 69
O=C(CCC1CCCN(Cc2cccc(Cl)c2)C1)NCc1ccccc1F (stereo unspecified)	none (no result: APP 5UTR inh)
Cc1ccc(NC(=O)c2cc(N3C(=O)C=CC3=O)ccc2N2CCOCC2)cc1Cl	APP 5UTR inh 77
O=C1CC(c2ccccc2)=Nc2ccccc2N1	none
Cc1ccc(NC(=O)c2cc(N3C(=O)CCC3=O)ccc2N2CCOCC2)cc1	none
CCOc1ccc(S(=O)(=O)NC2CCCCC2C)cc1 (stereo unspecified)	none (no result: Ba/F3 V617F tox, APP 5UTR inh, BaF3 parental)
CCc1ccc(NC(=O)CCS(=O)(=O)c2ccc3c(c2)CCN3C(C)=O)cc1	none (no result: Ba/F3 V617F tox, APP 5UTR inh, BaF3 parental)
O=C(N/N=C/c1ccco1)c1cc(-c2cccc(Br)c2)nc2ccccc12	none
Cn1cnnc1Sc1nc([N+](=O)[O-])nn1C	none
Cc1ccc2nc(SCC(=O)NCc3ccco3)[nH]c2c1	APP 5UTR inh 51
Cc1ccc(-c2cn(-c3ccc(SC(F)F)cc3)c3[n+]2CCC3)cc1	Ba/F3 V617F tox 67, BaF3 parental 66
COc1cc(C(=O)O/N=C2/C=C(C)C(=O)C=C2C)cc(OC)c1OC	none
O=C(O)CSc1cc(C(=O)c2ccccc2O)cn2c(=O)c3c4c(sc3nc12)CCCC4	none (no result: APP 5UTR inh)
COc1cc(C(=O)Nc2ccc(S(=O)(=O)N3CCOCC3)cc2)c([N+](=O)[O-])cc1OC	none
COCCN1C(=O)N[C@@H](CCc2ccccc2)[C@H](C(=O)OC)[C@H]1C	none (no result: Ba/F3 V617F tox, IEC-6 tox, APP 5UTR inh, KLF5 inh, BaF3 parental)
NC1=C(O)C(=O)C(c2ccccc2)O1 (stereo unspecified)	none (no result: APP 5UTR inh)
CCc1ccccc1NC(=S)NN	APP 5UTR inh 91.6
N=c1ccn(Cc2cccc(F)c2)cc1	Ba/F3 V617F tox 71, BaF3 parental 66 (no result: APP 5UTR inh)
Cc1ccc(/C=N/NC(=O)c2cc(-c3cccnc3)nc3ccccc23)cc1	APP 5UTR inh 68, aSyn UTR inh 81
COC(=O)/C=C1\NC(=O)C(C)S1 (stereo unspecified)	none
Cc1ccc(F)cc1NC(=O)N1c2ccccc2NC(=O)CC1C (stereo unspecified)	none (no result: APP 5UTR inh)
O=C(N/N=C/c1cc([N+](=O)[O-])ccc1O)c1cc(-c2ccccc2)nc2ccccc12	aSyn UTR inh 81
O=C(c1cc(F)c(F)cc1Cl)N1CCCc2ccccc21	none (no result: Ba/F3 V617F tox, APP 5UTR inh, BaF3 parental)
O=C(Nc1ccc(CN2CCCCC2)cc1)Nc1ccccc1Cl	BaF3 parental 59.2
COc1ccc(-c2ccccc2NC(=O)C2CCCN(Cc3ccc(C)o3)C2)cc1 (stereo unspecified)	none (no result: Ba/F3 V617F tox, APP 5UTR inh, BaF3 parental)
CC(=O)OC(CC(=O)O)C[N+](C)(C)C (stereo unspecified)	aSyn UTR inh 67.7
CCc1nnc(N/N=C/c2c(Cl)cccc2Cl)n1N	IEC-6 tox 62
Cn1cc(/C=N/n2cnc3scc(-c4ccc(Cl)cc4)c3c2=O)c2ccccc21	IEC-6 tox 22.0, APP 5UTR inh 90.4, aSyn UTR inh 87.0
CCOc1ccc(NC(C)=O)cc1	none (no result: Ba/F3 V617F tox, APP 5UTR inh, BaF3 parental)
OC1(c2cccs2)CN(c2ccccc2)C2=[N+]1CCCC2 (stereo unspecified)	none
COc1cc(/C=C2/NC(=O)N(c3cccc(Cl)c3)C2=O)ccc1O	Ba/F3 V617F tox 100.1, APP 5UTR inh 55.3, BaF3 parental 75.7
